Data on 5 compounds can be found in PubChem BioAssay (EPA / NIEHS).

A short description of assay [1]: ATG_TAL_CIS: Attagene CIS-FACTORIAL HepG2 Assay for human TAL Basal Promoter (AID 2282966; active = hit-call score of the fitted dose curve at least 0.9, where 1 is the maximum; inactive = score below 0.9;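 also: background control endpoint measuring basal TAL promoter reporter mRNA not a specific factor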). Particulars: HepG2 Attagene cis-factorial TAL promoter reporter; actives raise or lower the signal. In outline:
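HepG2, transient MRTU transfection, 24 h compound exposure; RNA → oligo(dT) RT → PCR → 6-FAM primer extension → HpaI digest → CE fluorescence. Bidirectional curve fit vs DMSO. Background-control readout.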

The nature of assay [2]: ATG_TGFb_CIS: Attagene CIS-FACTORIAL HepG2 Assay for human Transforming Growth Factor (TGF) (AID 2282967; active = hit-call score of the fitted dose curve at least 0.9, where 1 is the maximum; inactive = score below 0.9). To be noted: HepG2 Attagene CIS TGFb reporter, mRNA transcription; actives raise or lower the signal. A digest of the protocol:
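HepG2 cells transiently transfected with cis-promoter-driven multiple reporter units measure endogenous TF activity; reporter mRNA quantified at 24 h by RT-PCR, FAM labeling, HpaI digestion and capillary electrophoresis. Bidirectional fit vs DMSO.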

Assay [3] deals with Nuclear receptor subfamily 1 group I member 3 (Homo sapiens) (UniProt Q14994). As to the kind of experiment: ATG_CAR_TRANS: Attagene TRANS-FACTORIAL HepG2 Assay for human Constitutive Androstane Receptor (CAR) (AID 2282969).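 Also: activators raise reporter mRNA above DMSO so AC50 marks induction.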 To be noted: HepG2 Attagene TRANS-FACTORIAL CAR reporter. A digest of the protocol:
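Signal is reporter mRNA induction relative to DMSO, measured 24 h after dosing by RT-PCR with fluorescent primer extension and capillary electrophoresis. Human HepG2 liver cells carried transiently transfected chimeric NR-Gal4/GAL4-UAS reporter constructs.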

Assay [4] addresses X-box-binding protein 1 (Homo sapiens) (UniProt P17861). As to the kind of experiment: ATG_Xbp1_CIS: Attagene CIS-FACTORIAL HepG2 Assay for human X-box Binding Protein 1 (XBP1) (AID 2282972; active = hit-call score of the fitted dose curve at least 0.9, where 1 is the maximum; inactive = score below 0.9). Particulars: HepG2 XBP1 cis-element reporter, Attagene multiplex; actives raise or lower the signal. In outline:
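Reporter transcripts were quantified by RT-PCR with fluorescent primer extension and capillary electrophoresis after 24 h chemical exposure. Cells: transiently transfected HepG2 carrying cis-regulated reporter constructs; data fitted bidirectionally relative to DMSO.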

Assay [5] deals with Oxysterols receptor LXR-alpha (Homo sapiens) (UniProt Q13133). As to the kind of experiment: ATG_LXRa_TRANS: Attagene TRANS-FACTORIAL HepG2 Assay for human Liver X Receptor alpha (LXRa) (AID 2282980). Particulars: HepG2 Attagene TRANS reporter, LXRa transactivation. In outline:
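Read-out: reporter transcript levels by RT-PCR plus capillary electrophoresis, fluorescence intensity. Transiently transfected HepG2, exogenous NR-GAL4 chimera, GAL4-UAS reporters; 24 h compound exposure. Activity = increase over DMSO negative control.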

Assay [6] addresses Oxysterols receptor LXR-beta (Homo sapiens) (UniProt P55055). As to the kind of experiment: ATG_LXRb_TRANS: Attagene TRANS-FACTORIAL HepG2 Assay for human Liver X Receptor beta (LXRb) (AID 2282981). To be noted: HepG2 Attagene TRANS GAL4-LXRb reporter, mRNA. A digest of the protocol:
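After 24 h chemical treatment of transfected HepG2 cells carrying exogenous NR-Gal4 chimeras, reporter mRNA was quantified by fluorescent RT-PCR and capillary electrophoresis; activity taken as increase over DMSO controls.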

The target of assay [7] is Hepatocyte nuclear factor 4-alpha (Homo sapiens) (UniProt P41235). As to the kind of experiment: ATG_HNF4a_TRANS: Attagene TRANS-FACTORIAL HepG2 Assay for human Hepatocyte Nuclear Factor 4 alpha (HNF4a) (AID 2282982). Particulars: HepG2 HNF4a transactivation reporter, mRNA readout. In outline: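 Activity of an exogenous HNF4a–Gal4 fusion scored as induced GAL4-UAS reporter transcripts after 24 h chemical exposure of transfected human HepG2 cells. Read-out via RT-PCR with 6-FAM labelling and capillary electrophoresis; rise over DMSO baseline.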
Chain of Hepatocyte nuclear factor 4-alpha (Homo sapiens) (P41235 whole entry, looked up, the tested form may be a part): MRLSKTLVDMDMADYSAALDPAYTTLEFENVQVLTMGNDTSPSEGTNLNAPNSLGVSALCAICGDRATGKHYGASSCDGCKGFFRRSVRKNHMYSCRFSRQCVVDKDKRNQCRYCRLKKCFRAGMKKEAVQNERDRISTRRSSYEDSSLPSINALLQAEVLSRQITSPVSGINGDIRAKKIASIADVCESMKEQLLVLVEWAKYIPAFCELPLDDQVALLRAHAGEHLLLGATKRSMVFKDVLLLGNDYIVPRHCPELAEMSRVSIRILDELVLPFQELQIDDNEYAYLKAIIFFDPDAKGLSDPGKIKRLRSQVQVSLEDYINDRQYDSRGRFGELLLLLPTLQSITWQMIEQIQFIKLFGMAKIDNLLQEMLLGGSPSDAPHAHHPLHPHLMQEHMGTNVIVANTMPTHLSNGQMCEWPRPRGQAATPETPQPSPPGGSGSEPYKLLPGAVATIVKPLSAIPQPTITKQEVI

Assay [8] in a line: ATG_M_06_TRANS: Attagene TRANS-FACTORIAL HepG2 Assay for M06 Transcription Factor (Internal Marker) (AID 2282983). Particulars: HepG2 Attagene TRANS M06 internal marker reporter. In outline:
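Read-out: fluorescent reporter cDNA fragments resolved by capillary electrophoresis after RT-PCR and HpaI cut. Source cells were HepG2 carrying transfected multi-reporter GAL4 constructs, dosed 24 h. Increase over DMSO control analysed.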

Assay [9] concerns the target Nuclear receptor subfamily 4 group A member 2 (Homo sapiens) (UniProt P43354). As to the kind of experiment: ATG_NURR1_TRANS: Attagene TRANS-FACTORIAL HepG2 Assay for human Nuclear Receptor Related Protein 1 (NURR1) (AID 2282985). To be noted: HepG2 Attagene TRANS reporter, mRNA readout. A digest of the protocol: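 Reporter transcript induction, measured by RT-PCR with fluorescent labelling, HpaI digestion and capillary electrophoresis, after 24 hr dosing of human HepG2 cells transiently expressing an exogenous NR-Gal4 fusion with GAL4-UAS-driven reporters; DMSO as baseline.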

Assay [10] deals with Transcriptional activator Myb (Homo sapiens) (UniProt P10242). The assay is described as follows: ATG_Myb_CIS: Attagene CIS-FACTORIAL HepG2 Assay for human Myeloblastosis (Myb) Proto-Oncogene Transcription Factor (AID 2282986; active = hit-call score of the fitted dose curve at least 0.9, where 1 is the maximum; inactive = score below 0.9). Particulars: HepG2 Attagene CIS-FACTORIAL Myb reporter transcription; actives raise or lower the signal. In outline: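 Using HepG2 liver cells bearing transiently transfected cis-promoter reporter constructs, the assay measures induction or loss of reporter mRNA after 24 hours of dosing. Detection used fluorescently labeled RT-PCR products separated by capillary electrophoresis.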
Chain of Transcriptional activator Myb (Homo sapiens) (P10242 whole entry, looked up): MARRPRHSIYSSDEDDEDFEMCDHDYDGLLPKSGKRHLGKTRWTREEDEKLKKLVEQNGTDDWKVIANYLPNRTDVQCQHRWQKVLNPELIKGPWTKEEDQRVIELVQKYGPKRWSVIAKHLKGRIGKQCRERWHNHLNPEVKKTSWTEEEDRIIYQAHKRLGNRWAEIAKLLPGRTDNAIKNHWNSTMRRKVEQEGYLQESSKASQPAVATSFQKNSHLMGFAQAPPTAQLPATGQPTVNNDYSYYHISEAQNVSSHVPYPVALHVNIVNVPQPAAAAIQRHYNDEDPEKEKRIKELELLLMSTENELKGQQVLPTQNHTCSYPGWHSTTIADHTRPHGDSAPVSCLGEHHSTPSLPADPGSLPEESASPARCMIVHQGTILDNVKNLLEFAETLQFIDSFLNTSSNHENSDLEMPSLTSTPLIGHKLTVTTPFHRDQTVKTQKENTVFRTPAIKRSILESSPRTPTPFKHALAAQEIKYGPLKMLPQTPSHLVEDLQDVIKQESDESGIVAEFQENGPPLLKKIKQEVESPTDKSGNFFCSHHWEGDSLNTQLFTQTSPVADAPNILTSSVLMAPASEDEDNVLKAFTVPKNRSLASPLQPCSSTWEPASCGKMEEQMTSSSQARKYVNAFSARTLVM

For assay [11], the target named is Nuclear respiratory factor 1 (Homo sapiens) (UniProt Q16656). As to the kind of experiment: ATG_NRF1_CIS: Attagene CIS-FACTORIAL HepG2 Assay for human Nuclear Respiratory Factor 1 (NRF1) Orphan Gene (AID 2282987; active = hit-call score of the fitted dose curve at least 0.9, where 1 is the maximum; inactive = score below 0.9). To be noted: HepG2 NRF1 cis-element reporter, Attagene multiplex; actives raise or lower the signal. In outline:
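Reporter mRNA induction or loss in HepG2 cells after 24 h dosing; cis-regulated reporter constructs report endogenous transcription-factor activity. Quantified by RT-PCR/capillary electrophoresis fluorescence, DMSO-referenced.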

Assay [12] is described as follows: ATG_M_19_TRANS: Attagene TRANS-FACTORIAL HepG2 Assay for M19 Transcription Factor (Internal Marker) (AID 2282974). Particulars: HepG2 Attagene TRANS-FACTORIAL M19 internal marker reporter. A digest of the protocol:
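Multiplexed TRANS format: HepG2 liver cells bearing transient GAL4-UAS reporter units, chemical treatment 24 h, reporter transcripts quantified by RT-PCR plus capillary electrophoresis. DMSO defines baseline.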

Assay [13] in a line: ATG_GAL4_TRANS: Attagene TRANS-FACTORIAL HepG2 Assay for GAL4 (Internal Marker) (AID 2282976). To be noted: HepG2 Attagene TRANS GAL4 internal marker reporter. In outline:
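RT-PCR/capillary electrophoresis readout of reporter mRNA. HepG2, transient MRTU transfection (GAL4-UAS reporters), 24 h compound exposure. Background-control endpoint, positive direction vs DMSO baseline.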

Assay [14] addresses Glucocorticoid receptor (Homo sapiens) (UniProt P04150). As to the kind of experiment: ATG_GR_TRANS: Attagene TRANS-FACTORIAL HepG2 Assay for human Glucocorticoid Receptor (GR) (AID 2282978).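 Also: activators score as hits since higher reporter transcript over DMSO is fitted.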 Particulars: HepG2 Attagene TRANS GR reporter, mRNA transcription. A digest of the protocol:
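Transiently transfected HepG2 cells express chimeric NR-GAL4 proteins acting on GAL4-UAS reporter units. Compounds are applied for 24 h. mRNA induction over DMSO is measured by capillary electrophoresis.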

For assay [15], the target named is Bile acid receptor (Homo sapiens) (UniProt Q96RI1). As to the kind of experiment: ATG_FXR_TRANS: Attagene TRANS-FACTORIAL HepG2 Assay for Farnesoid X Receptor (FXR) (AID 2282979).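 Also: hits raise reporter mRNA above DMSO so AC50 marks FXR activation.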 To be noted: HepG2 Attagene TRANS FXR-GAL4 reporter transcription. A digest of the protocol:
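Read-out: fluorescent reporter transcripts quantified by capillary electrophoresis after RT-PCR of total RNA. Source cells were HepG2 transiently carrying chimeric NR-GAL4 plus GAL4-UAS reporter units, dosed 24 h. Activity fitted upward relative to DMSO baseline.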

A short description of assay [16]: ATG_M_32_TRANS: Attagene TRANS-FACTORIAL HepG2 Assay for M32 Transcription Factor (Internal Marker) (AID 2282984).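 Also: transcript level of a background control reporter unit measured by RT-PCR and capillary electrophoresis.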 To be noted: HepG2 Attagene TRANS M32 internal marker reporter. In outline: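 Internal background reporter in transfected HepG2: after 24 h chemical exposure, RNA reverse-transcribed, reporter cDNA amplified, fluorescently labelled and HpaI-cut, then sized by capillary electrophoresis. Gain of signal fitted against DMSO control.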

Inconclusive results are not listed. Activity calls are given as the source filed them. The calls were made as follows, unless noted: active = hit-call score of the fitted dose curve at least 0.9, where 1 is the maximum; inconclusive = response in the unintended direction; inactive = score below 0.9.

The term AC50 denotes the midpoint of the concentration-response curve, whichever way the signal moves.

Chain of X-box-binding protein 1 (Homo sapiens) (P17861 whole entry, looked up): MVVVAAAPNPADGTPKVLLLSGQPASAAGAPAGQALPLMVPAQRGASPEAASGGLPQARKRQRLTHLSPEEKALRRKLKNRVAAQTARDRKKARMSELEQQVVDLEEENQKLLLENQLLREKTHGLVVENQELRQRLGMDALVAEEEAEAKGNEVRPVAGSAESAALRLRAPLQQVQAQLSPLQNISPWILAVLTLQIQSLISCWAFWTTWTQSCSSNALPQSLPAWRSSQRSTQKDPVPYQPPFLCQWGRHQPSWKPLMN
Chain of Nuclear respiratory factor 1 (Homo sapiens) (Q16656 whole entry, looked up): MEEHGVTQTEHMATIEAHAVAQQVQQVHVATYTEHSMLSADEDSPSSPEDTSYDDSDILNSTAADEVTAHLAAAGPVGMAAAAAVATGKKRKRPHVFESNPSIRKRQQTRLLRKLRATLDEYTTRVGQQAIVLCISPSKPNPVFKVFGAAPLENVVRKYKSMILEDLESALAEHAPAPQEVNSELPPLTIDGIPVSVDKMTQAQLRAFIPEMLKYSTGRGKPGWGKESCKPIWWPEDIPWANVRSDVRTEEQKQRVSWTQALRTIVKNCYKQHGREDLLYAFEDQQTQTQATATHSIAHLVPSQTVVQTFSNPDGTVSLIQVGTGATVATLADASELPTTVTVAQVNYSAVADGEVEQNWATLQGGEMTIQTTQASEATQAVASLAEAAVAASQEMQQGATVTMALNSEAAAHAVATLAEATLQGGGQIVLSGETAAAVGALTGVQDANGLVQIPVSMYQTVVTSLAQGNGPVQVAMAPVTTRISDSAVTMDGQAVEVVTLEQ
Chain of Nuclear receptor subfamily 1 group I member 3 (Homo sapiens) (Q14994 whole entry, looked up, the tested form may be a part): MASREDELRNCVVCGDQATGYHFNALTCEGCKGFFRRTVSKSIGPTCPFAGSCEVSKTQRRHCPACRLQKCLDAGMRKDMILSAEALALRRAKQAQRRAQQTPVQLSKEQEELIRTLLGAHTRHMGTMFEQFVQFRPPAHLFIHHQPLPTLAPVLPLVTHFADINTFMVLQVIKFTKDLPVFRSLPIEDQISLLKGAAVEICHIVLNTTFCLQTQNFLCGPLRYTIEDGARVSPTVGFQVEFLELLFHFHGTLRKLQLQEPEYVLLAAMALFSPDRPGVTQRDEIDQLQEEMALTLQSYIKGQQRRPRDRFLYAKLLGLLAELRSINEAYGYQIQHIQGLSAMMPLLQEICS
Chain of Nuclear receptor subfamily 4 group A member 2 (Homo sapiens) (P43354 whole entry, looked up, the tested form may be a part): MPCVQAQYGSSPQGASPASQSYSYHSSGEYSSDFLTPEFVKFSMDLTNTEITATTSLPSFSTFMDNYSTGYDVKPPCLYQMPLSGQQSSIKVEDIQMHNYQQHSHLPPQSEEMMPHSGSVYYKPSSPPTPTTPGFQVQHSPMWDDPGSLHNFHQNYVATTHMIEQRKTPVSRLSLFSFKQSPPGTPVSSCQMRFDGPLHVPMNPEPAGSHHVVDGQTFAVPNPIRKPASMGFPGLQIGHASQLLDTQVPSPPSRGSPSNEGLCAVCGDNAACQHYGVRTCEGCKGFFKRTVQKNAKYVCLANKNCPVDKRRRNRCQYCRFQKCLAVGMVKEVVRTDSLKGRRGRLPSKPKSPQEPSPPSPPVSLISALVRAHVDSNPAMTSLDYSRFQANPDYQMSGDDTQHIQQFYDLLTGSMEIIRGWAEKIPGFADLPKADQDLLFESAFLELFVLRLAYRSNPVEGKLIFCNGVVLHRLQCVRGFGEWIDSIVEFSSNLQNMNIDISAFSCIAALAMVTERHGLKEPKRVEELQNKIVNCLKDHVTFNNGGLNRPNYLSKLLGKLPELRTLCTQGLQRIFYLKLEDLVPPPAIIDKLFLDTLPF
Chain of Glucocorticoid receptor (Homo sapiens) (P04150 whole entry, looked up, the tested form may be a part): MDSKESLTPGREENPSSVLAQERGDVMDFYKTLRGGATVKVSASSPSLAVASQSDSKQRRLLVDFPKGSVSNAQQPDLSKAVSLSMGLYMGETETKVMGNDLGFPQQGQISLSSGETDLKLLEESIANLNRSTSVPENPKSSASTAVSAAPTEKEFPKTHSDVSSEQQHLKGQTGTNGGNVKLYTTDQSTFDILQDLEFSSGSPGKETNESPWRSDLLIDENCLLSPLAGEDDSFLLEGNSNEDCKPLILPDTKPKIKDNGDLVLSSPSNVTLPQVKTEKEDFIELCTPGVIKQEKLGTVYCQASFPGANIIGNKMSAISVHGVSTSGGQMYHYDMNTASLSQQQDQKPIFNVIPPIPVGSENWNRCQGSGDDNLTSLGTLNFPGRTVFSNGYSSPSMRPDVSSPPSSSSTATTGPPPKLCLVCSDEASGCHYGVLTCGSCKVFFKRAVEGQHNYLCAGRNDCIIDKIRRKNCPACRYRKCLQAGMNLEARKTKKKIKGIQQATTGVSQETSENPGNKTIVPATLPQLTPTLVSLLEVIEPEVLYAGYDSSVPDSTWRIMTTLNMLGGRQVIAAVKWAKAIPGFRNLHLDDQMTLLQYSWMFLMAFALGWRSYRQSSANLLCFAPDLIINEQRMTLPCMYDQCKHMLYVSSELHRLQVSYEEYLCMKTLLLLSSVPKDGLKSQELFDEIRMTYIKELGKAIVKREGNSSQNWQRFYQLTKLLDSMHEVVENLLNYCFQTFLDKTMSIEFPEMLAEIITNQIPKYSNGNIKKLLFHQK
Chain of Oxysterols receptor LXR-alpha (Homo sapiens) (Q13133 whole entry, looked up, the tested form may be a part): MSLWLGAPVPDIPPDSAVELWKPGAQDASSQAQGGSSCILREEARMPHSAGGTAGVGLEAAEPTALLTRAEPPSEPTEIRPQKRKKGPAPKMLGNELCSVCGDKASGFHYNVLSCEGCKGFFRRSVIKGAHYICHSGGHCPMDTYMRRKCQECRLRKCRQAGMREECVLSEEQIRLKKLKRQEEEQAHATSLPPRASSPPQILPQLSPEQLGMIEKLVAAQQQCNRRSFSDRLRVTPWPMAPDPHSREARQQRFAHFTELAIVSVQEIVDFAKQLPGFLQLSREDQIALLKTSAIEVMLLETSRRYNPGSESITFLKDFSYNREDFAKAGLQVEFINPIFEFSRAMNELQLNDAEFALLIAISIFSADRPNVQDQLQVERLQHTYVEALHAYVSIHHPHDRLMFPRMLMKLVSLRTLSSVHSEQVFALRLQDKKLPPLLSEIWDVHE
Chain of Oxysterols receptor LXR-beta (Homo sapiens) (P55055 whole entry, looked up, the tested form may be a part): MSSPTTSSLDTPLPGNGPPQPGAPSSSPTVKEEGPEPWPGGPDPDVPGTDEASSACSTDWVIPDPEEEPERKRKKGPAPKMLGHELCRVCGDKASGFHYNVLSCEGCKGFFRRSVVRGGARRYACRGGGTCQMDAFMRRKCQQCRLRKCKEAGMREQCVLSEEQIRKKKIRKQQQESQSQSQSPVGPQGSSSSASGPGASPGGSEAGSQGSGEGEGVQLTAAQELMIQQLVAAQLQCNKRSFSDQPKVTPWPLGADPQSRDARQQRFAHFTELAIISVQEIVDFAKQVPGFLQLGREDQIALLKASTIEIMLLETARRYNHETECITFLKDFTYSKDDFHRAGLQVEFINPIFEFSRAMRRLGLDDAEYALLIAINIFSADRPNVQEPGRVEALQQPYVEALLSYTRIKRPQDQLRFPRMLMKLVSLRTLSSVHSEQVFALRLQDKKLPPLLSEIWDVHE
Chain of Bile acid receptor (Homo sapiens) (Q96RI1 whole entry, looked up, the tested form may be a part): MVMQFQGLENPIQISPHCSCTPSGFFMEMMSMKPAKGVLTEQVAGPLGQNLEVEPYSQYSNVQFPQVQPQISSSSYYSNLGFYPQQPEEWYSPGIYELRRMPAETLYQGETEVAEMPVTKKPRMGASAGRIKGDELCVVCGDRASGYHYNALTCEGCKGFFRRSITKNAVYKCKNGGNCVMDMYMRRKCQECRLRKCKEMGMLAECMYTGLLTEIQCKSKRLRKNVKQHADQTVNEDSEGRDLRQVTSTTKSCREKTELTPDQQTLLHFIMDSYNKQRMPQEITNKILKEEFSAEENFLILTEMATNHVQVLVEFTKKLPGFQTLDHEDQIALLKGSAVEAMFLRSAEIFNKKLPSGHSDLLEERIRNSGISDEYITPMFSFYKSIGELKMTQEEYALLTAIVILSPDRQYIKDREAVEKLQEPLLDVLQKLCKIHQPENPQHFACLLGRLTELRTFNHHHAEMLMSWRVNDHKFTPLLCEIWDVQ

With `CC(=O)c1c(C)cc(C(C)(C)C)cc1C`, the call in assay [1], in assay [2], in assay [3], in assay [4], in assay [5] and in assay [6] was inactive. Also, the compound was called inactive in assay [7], in assay [8], in assay [9], in [10] and in assay [11].

For `O=C(O)c1cn(C2CC2)c2cc(N3CCNCC3)c(F)cc2c1=O`, the result in assay [1], in assay [2], in assay [4], in assay [12], in assay [13] and in [14] was inactive. In addition, the compound was classed as inactive in [15] and in assay [8].

Turning to `CN1Cc2c(N)cccc2C(c2ccccc2)C1` (centres undefined), the result in [1], in [2], in assay [4], in [12], in [13] and in [14] was inactive. Also, the compound was called inactive in assay [5], in assay [7], in [9], in assay [10] and in assay [11].

Take `CCCCCCCCCCCCN`: the compound was called inactive in assay [1], in assay [2], in [3], in [4], in assay [12] and in assay [5]. For the same compound, the compound was called inactive in assay [7], in assay [8], in assay [16], in assay [9], in assay [10] and in assay [11].

On to `CC(C)(COC(=O)c1ccccc1)COC(=O)c1ccccc1`, for which the call in assay [1], in assay [3], in assay [4], in assay [14], in assay [5] and in assay [6] was inactive. Also, the compound was classed as inactive in [7], in [8], in assay [16], in assay [9] and in assay [11]. Also, the AC50 in assay [2] was 100 µM (active).
